Measurements: PubChem BioAssay AID1159580 (chemical genetic matrix, 2015)
Among all 5,500 compounds or so, about 2,000 (36%) were called active. Not shown: some 18% with an inconclusive outcome. Cut-off read from the data, not from the text of the source: active = normalized growth mostly below about 0.91 (no sharp cut-off); inconclusive = no clear call, values can overlap the other calls; inactive = mostly above about 0.92. The list shows a part of the results.

Test: chemical genetic growth profiling, strain panel (AID 1159580);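 note: tested at 20 µM; growth read once vehicle control cultures reached saturation at 30 °C; 1 = growth at the plate median or of vehicle wells; lower values mean less growth of the strain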
Settings: growth OD

Measured: normalized growth

COc1cc(O)c2c(=O)c(O)c(-c3ccc(O)c(O)c3)oc2c1
inactive: S. cerevisiae deletion strains, locus YAL013W, strain DEP1, active compounds read low 0.998 | S. cerevisiae deletion strains, locus YBR021W, strain FUR4, active compounds read low 1.01 | S. cerevisiae deletion strains, locus YBR171W, strain sec66, active compounds read low 0.932 | S. cerevisiae deletion strains, locus YBR229C, strain ROT2, active compounds read low 0.987 | S. cerevisiae deletion strains, locus YCL029C, strain bik1, active compounds read low 1.01 | S. cerevisiae deletion strains, locus YDL005C, strain med2, active compounds read low 1 | S. cerevisiae deletion strains, locus YDL035C, strain GPR1, active compounds read low 0.931 | S. cerevisiae deletion strains, locus YDL040C, strain nat1, active compounds read low 0.988 | S. cerevisiae deletion strains, locus YDL074C, strain BRE1, active compounds read low 0.822 | S. cerevisiae deletion strains, locus YDL101C, strain DUN1, active compounds read low 0.911 | S. cerevisiae deletion strains, locus YDL185W, strain tfp1, active compounds read low 0.995 | S. cerevisiae deletion strains, locus YDL192W, strain arf1, active compounds read low 0.986 | S. cerevisiae deletion strains, locus YDR001C, strain nth1, active compounds read low 0.954 | S. cerevisiae deletion strains, locus YDR101C, strain arx1, active compounds read low 0.992 | S. cerevisiae deletion strains, locus YDR159W, strain sac3, active compounds read low 0.891 | S. cerevisiae deletion strains, locus YDR162C, strain NBP2, active compounds read low 0.948 | S. cerevisiae deletion strains, locus YDR195W, strain ref2 1.02 | S. cerevisiae deletion strains, locus YDR318W, strain mcm21, active compounds read low 0.986 | S. cerevisiae deletion strains, locus YDR388W, active compounds read low 1.01 | S. cerevisiae deletion strains, locus YDR392W, strain spt3, active compounds read low 0.838 | S. cerevisiae deletion strains, locus YDR502C, strain sam2, active compounds read low 0.981 | S. cerevisiae deletion strains, locus YEL061C, strain CIN8, active compounds read low 0.966 | S. cerevisiae deletion strains, locus YER110C, active compounds read low 1.03 | S. cerevisiae deletion strains, locus YER155C, strain BEM2, active compounds read low 1.01 | S. cerevisiae deletion strains, locus YER167W, strain BCK2, active compounds read low 1.02 | S. cerevisiae deletion strains, locus YGL078C, strain dbp3, active compounds read low 1.01 | S. cerevisiae deletion strains, locus YGL086W, strain mad1, active compounds read low 0.933 | S. cerevisiae deletion strains, locus YGL167C, strain pmr1, active compounds read low 0.949 | S. cerevisiae deletion strains, locus YGL227W, strain vid30, active compounds read low 1.01 | S. cerevisiae deletion strains, locus YGL240W, strain doc1, active compounds read low 0.961 | S. cerevisiae deletion strains, locus YGL248W, strain PDE1, active compounds read low 0.915 | S. cerevisiae deletion strains, locus YGR135W, strain pre9, active compounds read low 0.984 | S. cerevisiae deletion strains, locus YGR252W, strain gcn5, active compounds read low 1.03 | S. cerevisiae deletion strains, locus YHR030C, strain SLT2, active compounds read low 0.971 | S. cerevisiae deletion strains, locus YHR079C, strain IRE1 (second series), active compounds read low 1.02 | S. cerevisiae deletion strains, locus YHR094C, strain hxt1, active compounds read low 1.02 | S. cerevisiae deletion strains, locus YHR200W, strain rpn10, active compounds read low 0.997 | S. cerevisiae deletion strains, locus YIL066C, strain RNR3, active compounds read low 0.974 | S. cerevisiae deletion strains, locus YIL073C, strain SPO22, active compounds read low 0.925 | S. cerevisiae deletion strains, locus YIL125W, strain kgd1, active compounds read low 0.981 | S. cerevisiae deletion strains, locus YIR030C, strain dcg1, active compounds read low 1.01 | S. cerevisiae deletion strains, locus YJL095W, strain BCK1, active compounds read low 0.822 | S. cerevisiae deletion strains, locus YJL115W, strain asf1, active compounds read low 0.968 | S. cerevisiae deletion strains, locus YJL134W, strain LCB3, active compounds read low 0.986 | S. cerevisiae deletion strains, locus YJL154C, strain vps35, active compounds read low 0.957 | S. cerevisiae deletion strains, locus YJL168C, strain set2, active compounds read low 1.03 | S. cerevisiae deletion strains, locus YJR043C, strain POL32, active compounds read low 0.896 | S. cerevisiae deletion strains, locus YJR075W, strain HOC1, active compounds read low 0.987 | S. cerevisiae deletion strains, locus YKL009W, strain mrt4, active compounds read low 1.02 | S. cerevisiae deletion strains, locus YKL068W, active compounds read low 1 | S. cerevisiae deletion strains, locus YKL085W, strain MDH1 (second series), active compounds read low 0.994 | S. cerevisiae deletion strains, locus YKL085W, strain MDH1, active compounds read low 0.994 | S. cerevisiae deletion strains, locus YKL190W, strain CNB1, active compounds read low 0.997 | S. cerevisiae deletion strains, locus YKR001C, strain vps1, active compounds read low 0.996 | S. cerevisiae deletion strains, locus YKR026C, strain gcn3, active compounds read low 0.945 | S. cerevisiae deletion strains, locus YKR091W, strain srl3, active compounds read low 0.961 | S. cerevisiae deletion strains, locus YLL026W, active compounds read low 0.934 | S. cerevisiae deletion strains, locus YLL041C, strain sdh2, active compounds read low 0.928 | S. cerevisiae deletion strains, locus YLR039C, strain RIC1, active compounds read low 0.785 | S. cerevisiae deletion strains, locus YLR102C, strain apc9, active compounds read low 1.02 | S. cerevisiae deletion strains, locus YLR262C, strain YPT6, active compounds read low 0.91 | S. cerevisiae deletion strains, locus YLR268W, strain sec22, active compounds read low 0.968 | S. cerevisiae deletion strains, locus YLR330W, strain CHS5, active compounds read low 0.99 | S. cerevisiae deletion strains, locus YLR342W, strain FKS1 (second series), active compounds read low 0.898 | S. cerevisiae deletion strains, locus YLR371W, strain rom2, active compounds read low 0.962 | S. cerevisiae deletion strains, locus YLR384C, strain iki3, active compounds read low 0.936 | S. cerevisiae deletion strains, locus YLR418C, strain cdc73, active compounds read low 0.957 | S. cerevisiae deletion strains, locus YML032C, strain rad52, active compounds read low 1.02 | S. cerevisiae deletion strains, locus YML124C, strain tub3, active compounds read low 1.02 | S. cerevisiae deletion strains, locus YMR078C, strain ctf18, active compounds read low 1.02 | S. cerevisiae deletion strains, locus YMR125W, strain sto1, active compounds read low 1 | S. cerevisiae deletion strains, locus YMR129W, active compounds read low 0.927 | S. cerevisiae deletion strains, locus YMR223W, strain ubp8, active compounds read low 1 | S. cerevisiae deletion strains, locus YMR307W, strain GAS1, active compounds read low 0.768 | S. cerevisiae deletion strains, locus YNL067W, strain RPL9B, active compounds read low 0.953 | S. cerevisiae deletion strains, locus YNL071W, strain lat1, active compounds read low 0.919 | S. cerevisiae deletion strains, locus YNL128W, strain TEP1, active compounds read low 0.935 | S. cerevisiae deletion strains, locus YNL233W, strain BNI4, active compounds read low 0.894 | S. cerevisiae deletion strains, locus YNL248C, strain rpa49, active compounds read low 0.889 | S. cerevisiae deletion strains, locus YNL250W, strain rad50, active compounds read low 0.986 | S. cerevisiae deletion strains, locus YNL271C, strain bni1, active compounds read low 0.998 | S. cerevisiae deletion strains, locus YNL298W, strain CLA4, active compounds read low 1.01 | S. cerevisiae deletion strains, locus YNL307C, strain MCK1, active compounds read low 1.02 | S. cerevisiae deletion strains, locus YNL322C, strain KRE1 (second series), active compounds read low 0.967 | S. cerevisiae deletion strains, locus YNL322C, strain KRE1, active compounds read low 0.952 | S. cerevisiae deletion strains, locus YNR049C, strain mso1, active compounds read low 0.947 | S. cerevisiae deletion strains, locus YNR052C, strain pop2, active compounds read low 0.991 | S. cerevisiae deletion strains, locus YOL006C, strain TOP1, active compounds read low 0.624 | S. cerevisiae deletion strains, locus YOL012C, strain htz1 0.669 | S. cerevisiae deletion strains, locus YOL147C, strain pex11, active compounds read low 1.01 | S. cerevisiae deletion strains, locus YOR061W, strain CKA2, active compounds read low 0.934 | S. cerevisiae deletion strains, locus YOR069W, strain VPS5, active compounds read low 0.966 | S. cerevisiae deletion strains, locus YOR136W, strain idh2, active compounds read low 1.01 | S. cerevisiae deletion strains, locus YOR144C, strain elg1, active compounds read low 1.02 | S. cerevisiae deletion strains, locus YOR184W, strain ser1, active compounds read low 0.993 | S. cerevisiae deletion strains, locus YOR316C, strain cot1, active compounds read low 1.05 | S. cerevisiae deletion strains, locus YPL241C, strain CIN2, active compounds read low 0.989 | S. cerevisiae deletion strains, locus YPR119W, strain clb2, active compounds read low 1.03 | S. cerevisiae deletion strains, locus YPR141C, strain kar3, active compounds read low 0.997 | S. cerevisiae deletion strains, locus YPR163C, strain tif3, active compounds read low 1.01 | S. cerevisiae deletion strains, locus YPR167C, strain met16, active compounds read low 1 | S. cerevisiae deletion strains, strain wtn01, active compounds read low 0.996 | S. cerevisiae strains, strain wild type, active compounds read low 0.929
active: S. cerevisiae deletion strains, locus YAL021C, strain ccr4, active compounds read low 0.466 | S. cerevisiae deletion strains, locus YAL026C, strain drs2, active compounds read low 0.678 | S. cerevisiae deletion strains, locus YAL030W, strain snc1, active compounds read low 0.886 | S. cerevisiae deletion strains, locus YBL061C, strain skt5, active compounds read low 0.794 | S. cerevisiae deletion strains, locus YBR009C, strain hhf1, active compounds read low 0.773 | S. cerevisiae deletion strains, locus YBR023C, strain chs3, active compounds read low 0.693 | S. cerevisiae deletion strains, locus YBR231C, strain swc5, active compounds read low 0.72 | S. cerevisiae deletion strains, locus YBR279W, strain paf1, active compounds read low 0.829 | S. cerevisiae deletion strains, locus YCL011C, strain gbp2, active compounds read low 0.803 | S. cerevisiae deletion strains, locus YCL016C, strain dcc1, active compounds read low 0.865 | S. cerevisiae deletion strains, locus YCL069W, strain vba3, active compounds read low 0.846 | S. cerevisiae deletion strains, locus YCR088W, strain abp1, active compounds read low 0.912 | S. cerevisiae deletion strains, locus YDR069C, strain doa4, active compounds read low 0.467 | S. cerevisiae deletion strains, locus YDR137W, strain rgp1, active compounds read low 0.659 | S. cerevisiae deletion strains, locus YDR297W, strain sur2, active compounds read low 0.787 | S. cerevisiae deletion strains, locus YDR334W, strain swr1, active compounds read low 0.755 | S. cerevisiae deletion strains, locus YDR335W, strain msn5, active compounds read low 0.761 | S. cerevisiae deletion strains, locus YEL003W, strain gim4, active compounds read low 0.795 | S. cerevisiae deletion strains, locus YEL037C, strain rad23, active compounds read low 0.823 | S. cerevisiae deletion strains, locus YEL061C, strain CIN8 (second series), active compounds read low 0.907 | S. cerevisiae deletion strains, locus YER015W, strain faa2, active compounds read low 0.66 | S. cerevisiae deletion strains, locus YER016W, strain bim1, active compounds read low 0.895 | S. cerevisiae deletion strains, locus YER111C, strain swi4, active compounds read low 0.793 | S. cerevisiae deletion strains, locus YER155C, strain BEM2 (second series), active compounds read low 0.789 | S. cerevisiae deletion strains, locus YFR010W, strain ubp6, active compounds read low 0.736 | S. cerevisiae deletion strains, locus YGL173C, strain kem1, active compounds read low 0.657 | S. cerevisiae deletion strains, locus YGL253W, strain hxk2, active compounds read low 0.693 | S. cerevisiae deletion strains, locus YHR013C, strain ard1, active compounds read low 0.808 | S. cerevisiae deletion strains, locus YHR027C, strain rpn1, active compounds read low 0.549 | S. cerevisiae deletion strains, locus YHR129C, strain ARP1, active compounds read low 0.875 | S. cerevisiae deletion strains, locus YHR142W, strain chs7, active compounds read low 0.622 | S. cerevisiae deletion strains, locus YJL092W, strain hpr5, active compounds read low 0.885 | S. cerevisiae deletion strains, locus YJL095W, strain BCK1 (second series), active compounds read low 0.746 | S. cerevisiae deletion strains, locus YJL129C, strain trk1, active compounds read low 0.867 | S. cerevisiae deletion strains, locus YJL164C, strain tpk1, active compounds read low 0.723 | S. cerevisiae deletion strains, locus YJL166W, strain qcr8, active compounds read low 0.819 | S. cerevisiae deletion strains, locus YJL187C, strain SWE1 (second series), active compounds read low 0.776 | S. cerevisiae deletion strains, locus YKL160W, strain elf1, active compounds read low 0.84 | S. cerevisiae deletion strains, locus YLL001W, strain dnm1, active compounds read low 0.782 | S. cerevisiae deletion strains, locus YLR027C, strain aat2, active compounds read low 0.843 | S. cerevisiae deletion strains, locus YLR058C, strain SHM2, active compounds read low 0.827 | S. cerevisiae deletion strains, locus YLR221C, strain rsa3, active compounds read low 0.779 | S. cerevisiae deletion strains, locus YLR258W, strain gsy2, active compounds read low 0.854 | S. cerevisiae deletion strains, locus YLR262C, strain YPT6 (second series), active compounds read low 0.565 | S. cerevisiae deletion strains, locus YLR320W, strain mms22, active compounds read low 0.758 | S. cerevisiae deletion strains, locus YLR342W, strain FKS1, active compounds read low 0.643 | S. cerevisiae deletion strains, locus YLR357W, strain rsc2, active compounds read low 0.678 | S. cerevisiae deletion strains, locus YLR370C, strain arc18, active compounds read low 0.813 | S. cerevisiae deletion strains, locus YML016C, strain PPZ1, active compounds read low 0.915 | S. cerevisiae deletion strains, locus YML120C, strain ndi1, active compounds read low 0.879 | S. cerevisiae deletion strains, locus YMR058W, strain fet3, active compounds read low 0.247 | S. cerevisiae deletion strains, locus YMR205C, strain PFK2, active compounds read low 0.658 | S. cerevisiae deletion strains, locus YMR231W, strain pep5, active compounds read low 0.874 | S. cerevisiae deletion strains, locus YNL209W, strain ssb2, active compounds read low 0.452 | S. cerevisiae deletion strains, locus YOR001W, strain rrp6, active compounds read low 0.845 | S. cerevisiae deletion strains, locus YOR070C, strain gyp1, active compounds read low 0.878 | S. cerevisiae deletion strains, locus YOR080W, strain dia2, active compounds read low 0.813 | S. cerevisiae deletion strains, locus YOR083W, strain WHI5, active compounds read low 0.749 | S. cerevisiae deletion strains, locus YOR106W, strain vam3, active compounds read low 0.407 | S. cerevisiae deletion strains, locus YOR265W, strain rbl2, active compounds read low 0.883 | S. cerevisiae deletion strains, locus YOR270C, strain vph1, active compounds read low 0.484 | S. cerevisiae deletion strains, locus YOR290C, strain snf2, active compounds read low 0.701 | S. cerevisiae deletion strains, locus YPL051W, strain arl3, active compounds read low 0.521 | S. cerevisiae deletion strains, locus YPL078C, strain atp4, active compounds read low 0.796 | S. cerevisiae deletion strains, locus YPL106C, strain sse1, active compounds read low 0.77 | S. cerevisiae deletion strains, locus YPL240C, strain hsp82, active compounds read low 0.83
